Bioassay records from PubChem BioAssay.
This is one part of a sample in which hits are shown more often than they occur.
HT1080 IDH1KD tx = toxicity to HT-1080 IDH1 knockdown cells (counter line); HT-1080 IDH1 knockdown viability, ATP luminescence, 48 h; Potency, µM (series often up to 46.1 µM), usual class: cytotoxic; 2% of 360,000 active; AID 686971
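% activity derives from luminescence (CellTiter-Glo), normalised to DMSO and no-cell wells. HT-1080-IDH1KD cells, 750/well, had 48 h compound exposure at 37 °C.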
IL1B secr inh = blocks inflammasome-driven IL-1 beta release; THP-1 LPS/ATP IL-1B secretion, AlphaLISA, 16 h; hits give low values; activity change, % at 57.5 µM; 4.7% of 360,000 active; AID 743279; in the data active = activity change below about -50%; inconclusive = mostly about -30% to -49%
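Secreted IL-1B measured by AlphaLISA bead assay after 16 h compound exposure of THP-1 cells; compounds (final up to 57.5 uM) added 1 h before LPS (250 ng/mL) and ATP (1.25 mM) stimulation; lower signal means less secretion.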
DT40 TDP1 no CPT = qHTS for Inhibitors of human tyrosyl-DNA phosphodiesterase 1 (TDP1): qHTS in cells in absence of CPT; DT40 Tdp1-/- hTDP1 cells, no CPT, ATP luminescence, 48 h; Potency, µM (series often up to 46.2 µM), hits mostly inhibitors; 15% of 420,000 active; note: nearly all actives have a fitted effect of over 55% in size
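Stably hTDP1-transfected Tdp1-null chicken DT40 cells were treated with library compounds minus camptothecin and grown for at least 48 hr at 37 °C, after which cellular ATP was quantified by luminescence.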
12-LOX inh = ALOX12 (human) lipoxygenase inhibition; P18054; purified 12hLO, xylenol orange hydroperoxide absorbance; Potency, µM (highest dose often 108 µM), usual class: inhibitors; 1.1% of 580,000 active; AID 1671190
Target sequence (P18054 whole entry, looked up): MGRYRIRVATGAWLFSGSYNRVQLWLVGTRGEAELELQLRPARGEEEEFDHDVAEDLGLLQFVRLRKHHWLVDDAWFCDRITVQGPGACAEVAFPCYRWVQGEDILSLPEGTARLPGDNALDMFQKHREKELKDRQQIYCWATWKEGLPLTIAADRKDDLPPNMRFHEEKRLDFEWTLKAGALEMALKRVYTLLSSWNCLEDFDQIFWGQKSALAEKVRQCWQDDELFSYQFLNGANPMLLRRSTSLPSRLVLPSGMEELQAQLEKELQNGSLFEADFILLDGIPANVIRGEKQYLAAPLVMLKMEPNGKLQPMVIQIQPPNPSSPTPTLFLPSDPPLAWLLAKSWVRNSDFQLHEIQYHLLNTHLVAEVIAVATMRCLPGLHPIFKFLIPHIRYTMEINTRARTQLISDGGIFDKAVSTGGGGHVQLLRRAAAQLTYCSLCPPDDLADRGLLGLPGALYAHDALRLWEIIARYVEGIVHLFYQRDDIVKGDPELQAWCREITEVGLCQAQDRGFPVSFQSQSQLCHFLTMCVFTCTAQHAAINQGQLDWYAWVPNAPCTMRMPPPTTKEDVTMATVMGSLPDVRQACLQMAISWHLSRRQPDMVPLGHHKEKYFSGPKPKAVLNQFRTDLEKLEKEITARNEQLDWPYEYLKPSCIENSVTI
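Purified human 12hLO at 150 nM in 25 mM Hepes, 0.01% Triton X-100, pH 7.0, preincubated 15 min at room temperature with compound. Reaction started with 40 uM arachidonic acid, 30 min at room temperature. Hydroperoxide measured by Fe-xylenol orange, 573/405 nm absorbance ratio.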
HT1080NT lethal = kills 2HG-producing HT-1080-NT fibrosarcoma cells. HT-1080-NT fibrosarcoma viability, CellTiter-Glo ATP luminescence, 48 h. Potency, µM (doses to about 46.1 µM), hits mostly cytotoxic. 1.6% of 360,000 active. AID 686970;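 note: NT is the 2HG producing partner of a matched IDH1 knockdown line; nearly all actives have a fitted effect of over 55% in size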
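HT-1080-NT fibrosarcoma cells (2HG-overproducing), 750 cells/well in RPMI with 5% FBS, dosed after 2 h and incubated 48 h at 37C. CellTiter-Glo luminescence normalized to DMSO and no-cell wells; concentration-response curves fitted and classed.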
DT40 TDP1 CPT = DT40-hTDP1 cell growth loss with CPT. chicken DT40 Tdp1-/-;hTDP1 cells + 20 nM CPT, ATP luminescence, 48 h. Potency, µM (top dose mostly 46.2 µM), usual class: inhibitors. 12% of 420,000 active; note: nearly all actives have a fitted effect of over 55% in size
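Chicken DT40 Tdp1-/- cells complemented with human TDP1, 400 cells/well, exposed to compounds plus 20 nM camptothecin for at least 48 h at 37 C; viability read as ATP content by CellTiter-Glo luminescence.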
Hits are given with their value; ! = not confirmed by another sample; [ ] = another dose, or the depositor's remark. Unless noted, calls come from the whole dose curve; as a rule, active = well fitted curve in the direction sought with a large enough effect; inconclusive = small, poorly fitted or top-dose-only effect, or another doubt; inactive = no such curve, though single readings can be large; an effect the other way counts as inactive or inconclusive.

For O=C1NC2(CCCCC2)NN1c1ccccc1 the results were HT1080 IDH1KD tx 5.2µM, IL1B secr inh inactive, DT40 TDP1 no CPT inconclusive, 12-LOX inh inconclusive, HT1080NT lethal inconclusive and DT40 TDP1 CPT inactive.
`COc1cc(F)ccc1-c1ccc(=O)n(Cc2ccc(F)cc2Cl)n1` gave 12-LOX inh inactive.
O=C(CCl)NCCCCCCCCCNC(=O)CCl was read as HT1080 IDH1KD tx 14.6µM, IL1B secr inh -89.9, DT40 TDP1 no CPT 6.51µM, 12-LOX inh inactive, HT1080NT lethal 16.4µM and DT40 TDP1 CPT 4.61µM.
COc1ccc(-c2csc(NC(=O)CCn3cnc4ccccc4c3=O)n2)cc1OC was read as HT1080 IDH1KD tx inactive, IL1B secr inh inconclusive, DT40 TDP1 no CPT 18.4µM, 12-LOX inh inactive, HT1080NT lethal inactive and DT40 TDP1 CPT inconclusive.
Cc1ccc(C(c2cc(Cl)c3cccnc3c2O)N2CCN(C)CC2)cc1 (stereo not drawn) was read as HT1080 IDH1KD tx inconclusive, IL1B secr inh inactive, DT40 TDP1 no CPT inconclusive, HT1080NT lethal inconclusive and DT40 TDP1 CPT inconclusive.
For Cc1ccc(CNC(=O)CCCCCn2c(=O)[nH]c3ccccc3c2=O)cc1 the results were DT40 TDP1 no CPT 0.82µM, 12-LOX inh inactive and DT40 TDP1 CPT 0.65µM.
Fc1ccc(N2CCN(C3=Nc4cccc5cccc3c45)CC2)cc1 was read as HT1080 IDH1KD tx inconclusive, IL1B secr inh -52, DT40 TDP1 no CPT 16µM, 12-LOX inh inactive, HT1080NT lethal inactive and DT40 TDP1 CPT 26µM.
Screening N#C/C(=C(/O)c1ccc(F)cc1)c1nc2ccccc2s1 returned HT1080 IDH1KD tx inactive, IL1B secr inh inactive, DT40 TDP1 no CPT 23µM, 12-LOX inh inactive, HT1080NT lethal inactive and DT40 TDP1 CPT 18µM.
O=C(Nc1nc(-c2ccccc2)cs1)C1CCCCN1S(=O)(=O)c1ccccc1 (stereo not drawn) was read as HT1080 IDH1KD tx inconclusive, IL1B secr inh inactive, DT40 TDP1 no CPT 23µM, 12-LOX inh inactive, HT1080NT lethal inconclusive and DT40 TDP1 CPT 26µM.
N#C/C(=C/c1cn(-c2ccccc2)nc1-c1cccc(OCc2ccccc2)c1)C(=O)NCCCn1ccnc1 was read as HT1080 IDH1KD tx inconclusive, IL1B secr inh -75, DT40 TDP1 no CPT inconclusive, 12-LOX inh inactive, HT1080NT lethal inactive and DT40 TDP1 CPT inconclusive.
Screening CCn1c(=N)n(CC(O)COc2ccc(C)cc2)c2ccccc21 (stereo not drawn) returned HT1080 IDH1KD tx inconclusive, DT40 TDP1 no CPT 16µM, 12-LOX inh inactive, HT1080NT lethal inconclusive and DT40 TDP1 CPT 12µM.
For CCN(CC)CCCNc1ccc(-c2nnc(-c3ccc(OCC(C)C)cc3)o2)cn1 the results were HT1080 IDH1KD tx inconclusive, IL1B secr inh -51.0, DT40 TDP1 no CPT 2.91µM, 12-LOX inh inconclusive, HT1080NT lethal inactive and DT40 TDP1 CPT 2.91µM.
Screening COc1ccc(C(=O)c2c3ccc(OC)cc3[n+]([O-])n2CCCC(N)=O)cc1 returned HT1080 IDH1KD tx inactive, IL1B secr inh inactive, DT40 TDP1 no CPT inactive, 12-LOX inh inactive, HT1080NT lethal inactive and DT40 TDP1 CPT inactive.
CCN(Cc1nc2ccccc2c(=O)[nH]1)C(=O)COc1ccccc1Cc1ccccc1 was read as HT1080 IDH1KD tx inconclusive, IL1B secr inh -67, DT40 TDP1 no CPT 4.1µM, 12-LOX inh inactive, HT1080NT lethal inconclusive and DT40 TDP1 CPT 4.6µM.
O=C(COC(=O)Cc1n[nH]c(=O)c2ccccc12)NCC(=O)Nc1ccc(F)c(F)c1F was read as 12-LOX inh inactive.
For C/C(Cn1cnc([N+](=O)[O-])n1)=N\NC(=O)c1ccc(Br)cc1 the results were HT1080 IDH1KD tx inactive, IL1B secr inh inactive, DT40 TDP1 no CPT inactive, 12-LOX inh inactive, HT1080NT lethal inactive and DT40 TDP1 CPT inactive.
COCCNC(=S)N/N=C/c1cc(OC)c(OC)cc1OC was read as 12-LOX inh inactive.
For O=C(NC1CC1)[C@@H]1C[C@H](Oc2ccccc2)CN1C(=O)CC1CCCC1 the results were 12-LOX inh inactive.
`Cc1ccc(C(=O)NCCc2c[nH]c3ccccc23)cc1C` gave 12-LOX inh inactive.
`Cc1cccc(OCC(=O)Nc2ccc(S(=O)(=O)Nc3onc(C)c3C)cc2)c1C` gave HT1080 IDH1KD tx inactive, IL1B secr inh inactive, DT40 TDP1 no CPT inconclusive, 12-LOX inh 40µM!, HT1080NT lethal inactive and DT40 TDP1 CPT inactive.
`CCc1ccccc1Nc1nn2c(=O)c3ccc(C(=O)Nc4ccc(OC)cc4)cc3nc2s1` gave DT40 TDP1 no CPT 13µM, 12-LOX inh inactive and DT40 TDP1 CPT 20.6µM.
For C=CCNC(=S)Nc1cccc(C(F)(F)F)c1 the results were 12-LOX inh inactive.
`Nc1cccc(NC(=O)c2ccco2)c1` gave HT1080 IDH1KD tx inactive, IL1B secr inh inactive, DT40 TDP1 no CPT inactive, 12-LOX inh inactive, HT1080NT lethal inactive and DT40 TDP1 CPT inactive.
Screening Nc1ccc(Cc2ccc(N)c(O)c2)cc1O returned HT1080 IDH1KD tx inactive, IL1B secr inh inactive, DT40 TDP1 no CPT inconclusive, 12-LOX inh inconclusive, HT1080NT lethal inactive and DT40 TDP1 CPT 23µM.
For CC(=O)c1ccc(NCC2COc3ccccc3O2)c([N+](=O)[O-])c1 (stereo not drawn) the results were HT1080 IDH1KD tx inactive, IL1B secr inh inactive, DT40 TDP1 no CPT 13µM, 12-LOX inh inactive, HT1080NT lethal inactive and DT40 TDP1 CPT inconclusive.
Screening COCCNC(=O)[C@@H]1C[C@H](Oc2ccccc2)CN1C(=O)c1n[nH]c(=O)c2ccccc12 returned 12-LOX inh inactive.
For O=S(=O)(c1ccc(Cl)s1)N1CCOc2ccc(COCc3ccccc3)cc2C1 the results were 12-LOX inh inactive.
Screening CC(=O)Nc1ccccc1-c1nc2ccccc2n(C(C)C(=O)Nc2cccc(C)c2C)c1=O (stereo not drawn) returned DT40 TDP1 no CPT inconclusive, 12-LOX inh inactive and DT40 TDP1 CPT 21µM.
COc1ccc(C)cc1NC(=O)c1cc(=O)[nH]c2ccccc12 was read as 12-LOX inh inactive.
For CCOC(=O)c1csc(N)n1 the results were HT1080 IDH1KD tx inactive, IL1B secr inh inactive, DT40 TDP1 no CPT inactive, 12-LOX inh inactive, HT1080NT lethal inactive and DT40 TDP1 CPT inactive.
For O=C(Nc1ccc(Br)cc1)c1cccc(-n2cnnn2)c1 the results were HT1080 IDH1KD tx inactive, IL1B secr inh inactive, DT40 TDP1 no CPT inactive, 12-LOX inh inactive, HT1080NT lethal inactive and DT40 TDP1 CPT inconclusive.
